Reference: PubChem BioAssay
Values joined by “and” are separate entries in the source; they are usually repeats but may differ in a detail not shown here. Identical values can stand only once. Active and inactive are the calls of the source.

Experiment: osmotic lysis modulators in infected erythrocytes, primary screen, PSAC antagonist project, cell-based, P. falciparum Indochina, OD700, 3 h (AID 1156)
Details: higher = more signal, called active from +8 up or from −8 down

z-score, inactive:
C=CCN(Cc1ccccc1)C(=O)C(c1cccs1)N(C(=O)/C=C\C(=O)O)c1c(Cl)cccc1CO (centres undefined) 0.617 and -0.39, CC(CO)N1C(=O)[C@@H]2C3C(=O)OCCC=C[C@H]3OC23C=CCN(CCN2CCOCC2)C(=O)[C@@H]13 (some centres undefined) 0.727 and 0.906, CO[C@H]1COC(=O)CC=C[C@@H](C)COC(=O)[C@@H](OCc2ccccc2)C=C[C@@H]1C 0.362, CCCC[C@@H]1CN2[C@@H](CC[C@@H](C)[C@@H]2c2ccc(Br)cc2)C(=O)O1 0.0015 and -0.273, CCN1C(=O)[C@H]2[C@H]3[C@H](O)[C@H](O)CC(=NOC[C@@H](O)COCc4ccco4)[C@@H]3CC[C@H]2C1=O -0.534 and 1.78, C=CCN(CCCCC)C(=O)C(c1cccs1)N(C(=O)/C=C\C(=O)O)c1ccc(CCO)cc1 (centres undefined) -0.533 and -0.741, C=CCN(C(=O)C1N(c2c(Cl)cccc2CO)C(=O)C2C(C(=O)O)C3C=CC21O3)c1ccc(OC)cc1 (centres undefined) 0.336 and -0.988, C=CCN(CCCC)C(=O)C1N(C(C)(C)CO)C(=O)C2C(C(=O)O)C3C=CC21O3 (centres undefined) -0.724 and -1.27, C=C[C@@H](C)[C@@H](O)c1ccc(OCCO)cc1 0.321 and -0.929, C=CCN(CCCCC)C(=O)C1N(C(C)(C)CO)C(=O)C2C(C(=O)O)C3C=CC21O3 (centres undefined) -0.694 and -1.04, CCOC(=O)[C@@H]1CC2O[C@]23C[C@@H]1C(=O)N1CCC[C@@H]1[C@H]3O[Si](C)(C)C(C)(C)C (some centres undefined) -0.03 and -0.708, CCOC(=O)C[C@H]1[C@H](OC(=O)c2ccccc2-c2ccccc2)[C@@H](NC(=O)Cc2ccc(OC)cc2)c2cc(OCCCO)ccc2N1C(=O)Cc1ccc(OC)cc1 0.308 and -0.142, COC(=O)CC=C[C@@H](C)[C@@H](CO)NS(=O)(=O)c1ccc(C)cc1 0.245 and 0.644, C[N+](C)(C)CCCCCCNC(=O)[C@@H]1C[C@@H]2C(=O)N[C@@H](CCCC[N+](C)(C)C)C(=O)N2[C@@H]1c1ccc(O)cc1 -0.0454 and 0.0605, COC(=O)C1=C(C)N(Cc2ccccc2)C2=C3C(=O)CCC[C@@H]3[C@@](O)(C(=O)OC)C(=O)N2[C@@H]1c1ccccc1 -0.689 and 0.924, O=C1C[C@]2(c3ccc([N+](=O)[O-])cc3)C(=O)N(Cc3ccccc3)c3cc(CO)ccc3[C@H]2N1C1CCCCC1 -0.57 and 4.35, CC(C)=CCCC(C)=CCON=C1C[C@@H](O)[C@@H](O)[C@@H]2[C@@H]3C(=O)N([C@@H](C)c4ccccc4)C(=O)[C@@H]3CC[C@H]12 1.3, C[C@@H]1CC[C@H]2C(=O)NC[C@@H](O)CN2[C@H]1c1ccc(Br)cc1 -0.114 and -0.125, COc1ccc(O[C@H]2C=C[C@@H](c3ccccc3)O[C@@H]2COC(=O)CCC(C)=NO[C@H](C)c2cn([C@H](CO)Cc3ccccc3)nn2)cc1 2.07 and 1.09, C=CCN(CCCC)C(=O)C(c1cccs1)N(C(=O)/C=C\C(=O)O)c1c(Cl)cccc1CO (centres undefined) -0.38 and 0.0904, CC(CO)N1C(=O)[C@@H]2C3C(=O)OCCC=C[C@H]3OC23C=CCN(c2ccc(Cl)cc2)C(=O)[C@@H]13 (some centres undefined) 0.741 and 0.968, C=CCN(C(=O)C(c1cccs1)N(CCOCCO)C(=O)/C=C\C(=O)O)C(C)(C)C (centres undefined) 0.0342 and -0.837, C=C[C@H](OC)[C@@H](O)c1ccc(O)c(F)c1 -0.389 and -0.0295, CC(CO)N1C(=O)[C@@H]2C3C(=O)OCCC=C[C@H]3OC23C=CCN(C(C)(C)C)C(=O)[C@@H]13 (some centres undefined) 1.02 and 0.409
